Assay [1] in a line: ATG_CRE_CIS: Attagene CIS-FACTORIAL HepG2 Assay for human cAMP Responsive Element (CRE) binding protein 3 (AID 2282926). The note with it: HepG2 CRE cis-reporter, Attagene multiplexed mRNA; actives raise or lower the signal. The method, boiled down:
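Readout: fluorescently labelled reporter transcripts resolved by capillary electrophoresis after RT-PCR, taken 24 h post-dosing in transfected HepG2. Endogenous transcription factor activity drives each cis-element reporter; gain or loss of signal fitted relative to DMSO control.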

Assay [2] concerns the target CCAAT/enhancer-binding protein beta (Homo sapiens) (UniProt P17676). Put plainly: ATG_C_EBP_CIS: Attagene CIS-FACTORIAL HepG2 Assay for human CCAAT/Enhancer Binding Protein (C/EBP) beta (AID 2282927). The note with it: HepG2 Attagene cis-factorial transcription factor reporter; actives raise or lower the signal. The method, boiled down:
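Endogenous transcription factor activity in human liver HepG2 cells is inferred from induction of a CEBPB-linked reporter mRNA. Exposure lasts 24 h; activity is fitted in both directions relative to DMSO.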

The nature of assay [3]: ATG_CMV_CIS: Attagene CIS-FACTORIAL HepG2 Assay for human CMV (Internal Marker) (AID 2282928).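 Further: endpoint acts as a background internal control marker rather than a target.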 As to conditions: HepG2 CMV promoter reporter, transcription factor profiling; actives raise or lower the signal. The method, boiled down:
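Readout: fluorescent reporter cDNA fragments separated by capillary electrophoresis after RT-PCR and HpaI cut. Cells: HepG2 carrying transfected cis-promoter reporter constructs, dosed 24 h. Endpoint serves as background internal-marker control, fit bidirectionally versus DMSO.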

The nature of assay [4]: ATG_DR4_LXR_CIS: Attagene CIS-FACTORIAL HepG2 Assay for human Liver X Receptor (LXR), DR4 submotif (AID 2282929). As to conditions: HepG2 Attagene DR4 cis-reporter, mRNA transcription; actives raise or lower the signal. The method in brief:
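Measures endogenous transcription factor activity via a DR4-driven reporter transcript in human HepG2 cells. Compounds incubated 24 h; mRNA quantified by RT-PCR and capillary electrophoresis, analysed as gain or loss of signal versus DMSO.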

Assay [5] concerns the target Aryl hydrocarbon receptor (Homo sapiens) (UniProt P35869). As to the kind of experiment: ATG_Ahr_CIS: Attagene CIS-FACTORIAL HepG2 Assay for human Aryl Hydrocarbon Receptor (Ahr) (AID 2282930). The note with it: HepG2 AhR cis-factorial reporter transcription; actives raise or lower the signal. The method in brief:
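Transient MRTU transfection of HepG2 → 24 h compound exposure → total RNA, oligo(dT) RT → PCR, 6-FAM extension, HpaI cut → CE fluorescence. DMSO = baseline; bidirectional curve fit.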

The nature of assay [6]: ATG_AP_1_CIS: Attagene CIS-FACTORIAL HepG2 Assay for human Activator Protein 1 (AP-1) (AID 2282931). The note with it: HepG2 Attagene cis-factorial AP-1 reporter mRNA; actives raise or lower the signal. The method in brief: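 Bidirectional concentration-response fitting against DMSO controls. Underlying signal: reporter mRNA from cis-promoter constructs in transiently transfected HepG2, measured after 24 h by RT-PCR and capillary electrophoresis.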

A short description of assay [7]: ATG_AP_2_CIS: Attagene CIS-FACTORIAL HepG2 Assay for human Activator Protein 2 (AP-2) (AID 2282932). The note with it: HepG2 AP-2 cis-reporter, Attagene transcription factor profiling; actives raise or lower the signal. The method in brief:
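Endogenous transcription factor activity is reported through transfected multiplex reporter constructs in HepG2, after 24 h of compound exposure. Transcripts were quantified by RT-PCR and capillary electrophoresis of fluorescent fragments. Bidirectional fit against DMSO.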

Assay [8] in a line: ATG_BRE_CIS: Attagene CIS-FACTORIAL HepG2 Assay for human Bone Morphogenetic Protein (BMP) Response Element (BRE) (AID 2282933). The note with it: HepG2 BMP response element reporter, Attagene transcription factor profiling; actives raise or lower the signal. The method in brief:
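HepG2 cells transiently transfected with multiplexed cis-element reporter units were dosed with chemical for 24 h. Reporter mRNA was measured by RT-PCR with fluorescent labelling, HpaI digestion and capillary electrophoresis; bidirectional fitting relative to DMSO.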

Assay [9] concerns the target Retinoic acid receptor alpha (Homo sapiens) (UniProt P10276). As to the kind of experiment: ATG_DR5_RAR_CIS: Attagene CIS-FACTORIAL HepG2 Assay for human Retinoic Acid Receptor Alpha (RARE), DR5 submotif (AID 2282934). The note with it: HepG2 Attagene cis-factorial RARE DR5 reporter, mRNA; actives raise or lower the signal. The method in brief: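 Transient MRTU transfection of HepG2; 24 h compound treatment; TriZol RNA, oligo(dT) RT, PCR, FAM labelling, capillary electrophoresis. Bidirectional fit vs DMSO. Endogenous TF activity at DR5 RARE.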

The target in assay [10] is Transcription factor E2F1 (Homo sapiens) (UniProt Q01094). Put plainly: ATG_E2F_CIS: Attagene CIS-FACTORIAL HepG2 Assay for human E2F Transcription Factor 1 (AID 2282935). The note with it: HepG2 Attagene cis-reporter, E2F reporter RNA transcripts; actives raise or lower the signal. The method in brief:
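Gain or loss of reporter transcript, fitted against DMSO, reflects E2F1-driven transcription. Transiently transfected HepG2 dosed 24 h before RNA isolation. Quantified by fluorescent RT-PCR products separated by capillary electrophoresis.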

A short description of assay [11]: ATG_M_61_CIS: Attagene CIS-FACTORIAL HepG2 Assay for M61 Transcription Factor (Internal Marker) (AID 2282937). As to conditions: HepG2 Attagene CIS-FACTORIAL M61 internal marker reporter; actives raise or lower the signal. The method in brief:
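Fluorescence from labelled cDNA fragments, separated by capillary electrophoresis, quantifies reporter induction. HepG2 cells bearing transiently transfected cis-promoter MRTUs were incubated with test chemical for 24 h; DMSO defined baseline for gain/loss fitting.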

The nature of assay [12]: ATG_M_19_CIS: Attagene CIS-FACTORIAL HepG2 Assay for M19 Transcription Factor (Internal Marker) (AID 2282939). The note with it: HepG2 Attagene CIS-FACTORIAL M19 internal marker reporter; actives raise or lower the signal. The method, boiled down: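 HepG2 cells transiently transfected with cis-regulated multiple reporter transcription units were dosed for 24 h; reporter mRNA was quantified by RT-PCR, 6-FAM primer-extension labelling, HpaI digestion and capillary electrophoresis, with bidirectional fitting against DMSO baseline.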

Assay [13] can be described thus: ATG_Ets_CIS: Attagene CIS-FACTORIAL HepG2 Assay for human Erythroblast Transformation Specific (ETS) (AID 2282941). The note with it: HepG2 ETS cis-reporter transcription, actives raise or lower the signal. The method in brief:
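RT-PCR/capillary electrophoresis fluorescence read-out of reporter mRNA; HepG2 transient multi-reporter transfection; 24 h compound exposure; gain or loss of signal fitted bidirectionally relative to DMSO.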

Assay [14] addresses Hepatocyte nuclear factor 3-beta (Homo sapiens) (UniProt Q9Y261). Put plainly: ATG_FoxA2_CIS: Attagene CIS-FACTORIAL HepG2 Assay for human Forkhead box A2 (FOXA2) (AID 2282942). The note with it: HepG2 cis-reporter transcription factor activity, 24 h; actives raise or lower the signal. The method in brief:
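In transiently transfected human HepG2 cells, promoter-driven reporter mRNA levels after 24 h chemical exposure are determined via RT-PCR with capillary electrophoresis. DMSO serves as baseline for bidirectional fitting.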

A short description of assay [15]: ATG_FoxO_CIS: Attagene CIS-FACTORIAL HepG2 Assay for human Forkhead box O (FoxO) (AID 2282943). The note with it: HepG2 Attagene cis-reporter, FoxO element, mRNA; actives raise or lower the signal. The method in brief:
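HepG2, transient MRTU transfection (cis element, endogenous TFs). Dose 24 h. TriZol RNA → oligo(dT) RT → PCR → 6-FAM primer extension → HpaI cut → CE. Gain/loss vs DMSO.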

Assay [16] is described as follows: ATG_GATA_CIS: Attagene CIS-FACTORIAL HepG2 Assay for human GATA Binding Protein (AID 2282944). The note with it: HepG2 GATA cis-element reporter, Attagene multiplex mRNA; actives raise or lower the signal. The method in brief: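 HepG2 cells transiently transfected with multiplexed cis-element reporter units reflecting endogenous transcription factor activity; reporter mRNA measured after 24 h dosing by RT-PCR, 6-FAM labeling, HpaI digestion and capillary electrophoresis. Bidirectional fitting versus DMSO baseline.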

The nature of assay [17]: ATG_GLI_CIS: Attagene CIS-FACTORIAL HepG2 Assay for human Zinc Finger Protein GLI1 (AID 2282945). The note with it: HepG2, Attagene cis-factorial reporter mRNA, GLI element; actives raise or lower the signal. The method in brief:
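Bidirectional curve fits relative to DMSO, using reporter mRNA levels from RT-PCR plus capillary electrophoresis. Cells were HepG2 transiently carrying cis-regulated reporter constructs, harvested 24 h after dosing.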

The target of assay [18] is Bile acid receptor (Homo sapiens) (UniProt Q96RI1). Put plainly: ATG_IR1_CIS: Attagene CIS-FACTORIAL HepG2 Assay for human Nuclear Receptor Subfamily 1 Group H Member 4 (NR1H4), IR1 submotif (AID 2282946). The note with it: IR1 reporter transcription, actives raise or lower the signal. The method, boiled down: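 HepG2 cells transiently transfected with multiplexed cis-element reporter units read endogenous transcription factor activity. After 24 h compound exposure, reporter mRNA was quantified by RT-PCR, fluorescent labelling, HpaI digestion and capillary electrophoresis; bidirectional fitting versus DMSO baseline.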
Chain of Bile acid receptor (Homo sapiens) (Q96RI1 whole entry, looked up): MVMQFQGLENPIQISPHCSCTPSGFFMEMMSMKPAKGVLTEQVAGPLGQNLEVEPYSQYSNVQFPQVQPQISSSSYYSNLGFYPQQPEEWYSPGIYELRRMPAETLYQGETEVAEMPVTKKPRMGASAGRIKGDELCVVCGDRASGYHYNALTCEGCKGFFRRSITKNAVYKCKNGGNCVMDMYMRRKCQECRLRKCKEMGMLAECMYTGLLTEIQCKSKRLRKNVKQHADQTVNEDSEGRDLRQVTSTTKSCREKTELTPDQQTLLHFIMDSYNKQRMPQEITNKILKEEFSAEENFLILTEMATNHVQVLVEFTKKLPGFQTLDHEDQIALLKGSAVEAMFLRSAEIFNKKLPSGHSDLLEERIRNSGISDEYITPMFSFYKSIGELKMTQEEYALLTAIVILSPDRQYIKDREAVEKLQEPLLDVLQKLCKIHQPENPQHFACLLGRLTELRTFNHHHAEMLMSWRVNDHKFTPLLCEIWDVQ

Assay [19] is described as follows: ATG_E_Box_CIS: Attagene CIS-FACTORIAL HepG2 Assay for human Enhancer Box (E-box) (AID 2282936). As to conditions: HepG2 E-box cis-reporter transcription, actives raise or lower the signal. The method in brief:
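E-box-driven reporter transcripts measured in transiently transfected HepG2 after 24 h exposure: RNA reverse-transcribed, PCR-amplified, fluorescently labelled, digested and resolved by capillary electrophoresis. Gain or loss relative to DMSO.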

Assay [20] in a line: ATG_EGR_CIS: Attagene CIS-FACTORIAL HepG2 Assay for human Early Growth Response 1 (EGR1) (AID 2282938). As to conditions: HepG2 Attagene CIS-FACTORIAL EGR reporter mRNA; actives raise or lower the signal. The method, boiled down: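 Cell-based multiplex transcription assay: HepG2 carrying transfected cis-element reporter units, 24 h chemical treatment. Fluorescence from capillary electrophoresis of RT-PCR products gives mRNA levels; fitting is bidirectional relative to DMSO.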

7 molecules from PubChem BioAssay (EPA / NIEHS) can be followed below.

The source made the active and inactive calls. How the source made its calls: active means hit-call score of the fitted dose curve at least 0.9, where 1 is the maximum; inactive means score below 0.9.

In general, AC50 refers to the midpoint of the concentration-response curve, whichever way the signal moves.

Chain of Retinoic acid receptor alpha (Homo sapiens) (P10276 whole entry, looked up): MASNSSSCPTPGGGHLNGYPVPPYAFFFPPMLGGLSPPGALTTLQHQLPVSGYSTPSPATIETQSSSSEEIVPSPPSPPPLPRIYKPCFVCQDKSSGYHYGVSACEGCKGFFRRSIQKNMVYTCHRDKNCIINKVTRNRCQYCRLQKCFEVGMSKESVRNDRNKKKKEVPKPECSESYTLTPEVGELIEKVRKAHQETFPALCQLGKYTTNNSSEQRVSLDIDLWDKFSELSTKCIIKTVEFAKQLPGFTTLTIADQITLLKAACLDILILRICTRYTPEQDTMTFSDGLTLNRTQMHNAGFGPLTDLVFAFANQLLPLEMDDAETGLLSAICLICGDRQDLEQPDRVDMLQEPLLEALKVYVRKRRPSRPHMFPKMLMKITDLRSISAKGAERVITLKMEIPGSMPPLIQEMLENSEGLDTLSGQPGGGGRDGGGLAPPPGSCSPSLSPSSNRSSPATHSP
Chain of Aryl hydrocarbon receptor (Homo sapiens) (P35869 whole entry, looked up): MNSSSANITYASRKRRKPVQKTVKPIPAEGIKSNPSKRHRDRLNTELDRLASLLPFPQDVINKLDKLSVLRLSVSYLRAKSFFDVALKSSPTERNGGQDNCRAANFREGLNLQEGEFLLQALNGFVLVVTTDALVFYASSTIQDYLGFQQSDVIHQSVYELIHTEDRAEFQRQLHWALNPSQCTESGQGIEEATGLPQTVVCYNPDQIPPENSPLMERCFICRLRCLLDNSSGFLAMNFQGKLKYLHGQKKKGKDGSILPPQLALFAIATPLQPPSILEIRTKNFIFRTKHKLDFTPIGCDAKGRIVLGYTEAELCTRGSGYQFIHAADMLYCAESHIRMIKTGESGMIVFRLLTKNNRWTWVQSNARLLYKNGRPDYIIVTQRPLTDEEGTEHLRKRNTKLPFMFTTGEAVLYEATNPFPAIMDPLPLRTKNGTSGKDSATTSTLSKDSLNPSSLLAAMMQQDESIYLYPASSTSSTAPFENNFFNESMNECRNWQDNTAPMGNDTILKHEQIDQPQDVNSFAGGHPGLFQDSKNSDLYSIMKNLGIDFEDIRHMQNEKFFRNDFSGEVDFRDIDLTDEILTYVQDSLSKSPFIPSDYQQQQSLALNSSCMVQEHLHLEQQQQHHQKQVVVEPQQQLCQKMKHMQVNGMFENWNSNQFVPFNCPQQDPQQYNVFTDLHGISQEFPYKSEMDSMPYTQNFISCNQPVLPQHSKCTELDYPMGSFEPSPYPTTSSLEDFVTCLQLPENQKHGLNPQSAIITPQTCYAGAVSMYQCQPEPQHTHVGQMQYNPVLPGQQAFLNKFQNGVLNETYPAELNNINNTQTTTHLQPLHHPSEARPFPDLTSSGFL
Chain of CCAAT/enhancer-binding protein beta (Homo sapiens) (P17676 whole entry, looked up): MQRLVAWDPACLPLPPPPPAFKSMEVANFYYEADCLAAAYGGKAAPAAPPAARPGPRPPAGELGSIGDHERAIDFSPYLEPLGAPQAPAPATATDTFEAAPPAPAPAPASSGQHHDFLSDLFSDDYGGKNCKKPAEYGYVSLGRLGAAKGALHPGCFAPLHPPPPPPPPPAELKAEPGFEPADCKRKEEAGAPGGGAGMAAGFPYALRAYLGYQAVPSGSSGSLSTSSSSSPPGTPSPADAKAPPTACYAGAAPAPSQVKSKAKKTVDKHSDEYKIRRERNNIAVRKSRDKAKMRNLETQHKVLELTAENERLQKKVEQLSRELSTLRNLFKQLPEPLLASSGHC
Chain of Hepatocyte nuclear factor 3-beta (Homo sapiens) (Q9Y261 whole entry, looked up): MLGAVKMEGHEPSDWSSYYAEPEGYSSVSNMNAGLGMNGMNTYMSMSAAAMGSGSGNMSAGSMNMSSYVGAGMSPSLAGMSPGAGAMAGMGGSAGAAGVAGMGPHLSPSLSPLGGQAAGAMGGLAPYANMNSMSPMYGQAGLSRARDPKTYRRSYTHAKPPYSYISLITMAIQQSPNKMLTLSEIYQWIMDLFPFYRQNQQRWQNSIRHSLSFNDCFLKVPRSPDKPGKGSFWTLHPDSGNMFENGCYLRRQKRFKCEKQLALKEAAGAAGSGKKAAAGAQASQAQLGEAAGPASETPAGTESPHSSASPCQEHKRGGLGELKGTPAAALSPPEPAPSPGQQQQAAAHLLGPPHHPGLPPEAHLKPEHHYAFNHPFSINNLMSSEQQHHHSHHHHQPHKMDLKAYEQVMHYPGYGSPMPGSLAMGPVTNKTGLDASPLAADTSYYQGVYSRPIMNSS
Chain of Transcription factor E2F1 (Homo sapiens) (Q01094 whole entry, looked up): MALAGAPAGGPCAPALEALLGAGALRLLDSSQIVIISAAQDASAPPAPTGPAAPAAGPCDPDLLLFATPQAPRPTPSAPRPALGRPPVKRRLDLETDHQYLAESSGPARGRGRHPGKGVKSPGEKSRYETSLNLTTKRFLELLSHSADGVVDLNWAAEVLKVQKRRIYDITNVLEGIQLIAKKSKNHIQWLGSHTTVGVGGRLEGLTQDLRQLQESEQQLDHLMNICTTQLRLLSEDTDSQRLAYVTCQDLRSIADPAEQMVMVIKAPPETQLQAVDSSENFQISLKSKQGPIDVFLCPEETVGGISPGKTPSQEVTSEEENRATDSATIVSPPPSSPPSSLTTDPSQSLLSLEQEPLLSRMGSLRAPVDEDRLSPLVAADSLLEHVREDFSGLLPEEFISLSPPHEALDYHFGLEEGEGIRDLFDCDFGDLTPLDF

With `O=C(O)COCC(=O)O`, the molecule was called inactive in assay [1], in [2], in assay [3], in assay [4], in assay [5] and in assay [6]. For the same molecule, the outcome in [7], in assay [8], in [9], in assay [10], in [11] and in assay [12] was inactive. Further, the result in [13], in assay [14], in assay [15], in [16], in assay [17] and in [18] was inactive.
Take `Cc1ccc2c(c1)C(=O)OC2=O`: the call in assay [1], in assay [2], in [3], in assay [4], in assay [5] and in assay [6] was inactive. For the same molecule, the call in assay [7], in [8], in [9], in [19], in assay [11] and in assay [20] was inactive. The molecule was classed as inactive in assay [12], in assay [13], in assay [14], in [15], in assay [16] and in [17].
With `CCOc1ccc(NC(=O)CC(C)O)cc1` (stereo not drawn), the molecule was classed as inactive in [1], in assay [2], in assay [3], in assay [4], in [5] and in [6]. In addition, the molecule was called inactive in assay [7], in assay [8], in assay [9], in [10], in [19] and in assay [20]. Further, the call in [12], in assay [13], in [14], in [15], in [16] and in assay [18] was inactive.
On to `Nc1ccccc1[N+](=O)[O-]`, for which the molecule was classed as inactive in assay [1], in assay [2], in assay [3], in [4], in assay [5] and in assay [6]. The outcome in assay [7], in assay [8], in [9], in assay [10], in assay [11] and in assay [20] was inactive. The molecule was classed as inactive in assay [12], in assay [13], in assay [14], in assay [15], in assay [16] and in assay [17]. Moreover, in [18], the molecule was classed as inactive.
`CC(=O)OCCCc1ccccc1`: the outcome in assay [1], in assay [2], in [3], in assay [4], in [5] and in assay [6] was inactive. For the same molecule, the outcome in assay [7], in [8], in [9], in assay [10], in assay [11] and in assay [20] was inactive. The molecule was classed as inactive in assay [12], in assay [13], in assay [14], in assay [15], in assay [16] and in assay [17]. The call in [18] was inactive.
On to `CCOc1ccccc1O`, for which the result in [1], in [2], in [3], in assay [4], in [5] and in [6] was inactive. In addition, the outcome in assay [7], in [8], in assay [9], in assay [10], in assay [19] and in assay [20] was inactive. For the same molecule, the molecule was classed as inactive in assay [12], in assay [13], in assay [14], in assay [15], in assay [17] and in assay [18].
Turning to `CN(C)C(=O)Nc1ccc(Oc2ccc(Cl)cc2)cc1`, the call in assay [1], in assay [2], in assay [5], in assay [7], in [9] and in assay [10] was inactive. In addition, the molecule was classed as inactive in assay [11], in assay [20], in assay [12], in assay [13], in assay [14] and in [15]. The call in [16] and in assay [17] was inactive. The AC50 in assay [3] was 71.9 µM (active); in assay [4] it was 72 µM (active); in assay [6], 100 µM (active); in assay [8] it was 113 µM (active).
